DT40 TDP1 no CPT = qHTS for Inhibitors of human tyrosyl-DNA phosphodiesterase 1 (TDP1): qHTS in cells in absence of CPT; DT40 Tdp1-/- hTDP1 cells, no CPT, ATP luminescence, 48 h; Potency, µM (highest dose often 46.2 µM), most hits filed as inhibitors; 420,000 tested, 15% active; AID 686978, 2013; also: nearly all actives have a fitted effect of over 55% in size
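Stably hTDP1-transfected Tdp1-null chicken DT40 cells were treated with library compounds minus camptothecin and grown for at least 48 hr at 37 °C, after which cellular ATP was quantified by luminescence.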
DT40 TDP1 CPT = qHTS for Inhibitors of human tyrosyl-DNA phosphodiesterase 1 (TDP1): qHTS in cells in presence of CPT; chicken DT40 Tdp1-/-;hTDP1 cells + 20 nM CPT, ATP luminescence, 48 h; Potency, µM (top dose mostly 46.2 µM), actives largely listed as inhibitors; 420,000 tested, 12% active; AID 686979, 2013; also: nearly all actives have a fitted effect of over 55% in size
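Chicken DT40 Tdp1-/- cells stably complemented with human TDP1 were seeded at 400 cells/well in medium containing 20 nM camptothecin, exposed to pin-transferred compounds, and grown at 37 °C for at least 48 hr. Viability was read as ATP luminescence.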
TDP1 inh = qHTS Assay for Inhibitors of Tyrosyl-DNA Phosphodiesterase (TDP1). AID 485290, 2010. recombinant TDP1, AlphaScreen DNA substrate cleavage. 350,000 tested, 0.28% active. Tyrosyl-DNA phosphodiesterase 1 (Homo sapiens), Q9NUW8. Potency, µM (highest dose often 130 µM), usual class: inhibitors; also: nearly all actives have a fitted effect of over 40% in size
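E. coli-derived human Tdp1, 1 nM final. Cpd preinc 15 min RT; substrate 15 nM final, 5 min RT; AS bead mix 10 ug/ml final, 10 min RT. Signal loss = tyrosine-FITC cleavage. No-enzyme wells = max signal.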
Gal4-VP16 FLuc = VP16 counterscreen qHTS for inhibitors of ROR gamma transcriptional activity. Drosophila S2 Gal4-VP16 UAS-luciferase, luminescence, 20 h. Potency, µM (highest dose often 53.6 µM), usual class: inhibitors. AID 2546, 2010. 310,000 tested, 3.5% active;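 also: Gal4-VP16 expression switched on by copper sulfate through the metallothionein promoter; nearly all actives have a fitted effect of over 50% in size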
RORgamma inh = qHTS for inhibitors of ROR gamma transcriptional activity. Nuclear receptor ROR-gamma (Mus musculus), P51450. Drosophila S2 Gal4-RORgamma UAS-luciferase reporter, 20 h. Potency, µM (highest dose often 53.6 µM), hits mostly inhibitors. 310,000 tested, 5.4% active. AID 2551, 2010; also: nearly all actives have a fitted effect of over 60% in size
Target sequence (P51450 whole entry, looked up, the tested form may be a part): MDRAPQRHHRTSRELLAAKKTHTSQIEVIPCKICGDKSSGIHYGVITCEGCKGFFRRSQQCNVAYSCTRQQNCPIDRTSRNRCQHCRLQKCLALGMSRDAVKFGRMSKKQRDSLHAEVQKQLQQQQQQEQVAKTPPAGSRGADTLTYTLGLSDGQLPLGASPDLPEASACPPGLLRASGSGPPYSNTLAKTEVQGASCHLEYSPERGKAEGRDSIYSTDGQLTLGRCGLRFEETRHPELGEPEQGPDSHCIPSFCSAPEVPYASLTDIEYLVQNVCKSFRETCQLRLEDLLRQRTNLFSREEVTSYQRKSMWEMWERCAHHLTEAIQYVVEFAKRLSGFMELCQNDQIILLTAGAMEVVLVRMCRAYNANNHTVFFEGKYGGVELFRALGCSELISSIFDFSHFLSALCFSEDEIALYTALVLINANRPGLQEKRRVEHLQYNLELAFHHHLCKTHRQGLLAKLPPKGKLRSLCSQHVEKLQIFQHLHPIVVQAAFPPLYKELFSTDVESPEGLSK
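Luminescence from a UAS-regulated Photinus luciferase reporter in stably transfected Drosophila Schneider cells is measured; decreased signal marks ROR gamma inhibition. Fusion expression is induced by 700 uM copper sulfate for 20 hr.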
A number is an active result; - = inactive; ? = inconclusive; . = no result shown; [ ] = another dose, or the depositor's remark. This is a sample that favours compounds with a hit; in the whole collection about 19% have one here. Calls follow the shape of the dose curve; as a rule, active = well fitted curve in the direction sought with a large enough effect; inconclusive = small, poorly fitted or top-dose-only effect, or another doubt; inactive = no such curve, though single readings can be large; an effect the other way counts as inactive or inconclusive.

SMILES	DT40 TDP1 no CPT	DT40 TDP1 CPT	TDP1 inh	Gal4-VP16 FLuc	RORgamma inh
Cc1ccc(NC(=O)CSc2nnc(Cc3csc(C)n3)o2)cc1	?	-	-	.	.
Cc1ccc(/C=C2\C(=O)Nc3ccccc32)o1	3.7µM	1.5µM	-	-	-
CCCc1ccc(C(=O)NC(=O)c2ccccc2O)cc1	2.91µM	2.31µM	-	1.58µM	2.82µM
CCn1nnnc1SCC(=O)Nc1cccc(NC(C)=O)c1	-	-	-	-	-
CN(CC(=O)NCCc1ccc(S(N)(=O)=O)cc1)Cc1ccc(Cl)cc1Cl	?	-	-	?	?
Cc1cccc(NC(=O)Nc2cc(C)on2)c1	-	-	-	-	-
COc1ccc(-c2cc(-c3cccs3)nc(OC)c2C#N)cc1OC	29µM	?	-	-	-
O=C(CN1CCN(C/C=C/c2ccccc2)CC1)NCc1ccc(Cl)cc1	4.6µM	5.8µM	-	-	-
Cc1cccc(Nc2nc(N)c(C#N)c(CC#N)c2C#N)c1	?	?	-	-	-
Cc1ccc(NC(=O)c2sc3nc[nH]c(=O)c3c2C)c(C)c1	-	-	-	-	-
O=C(CNC(=O)c1ccccc1F)N/N=C/c1cc(Br)ccc1OC(=O)/C=C/c1ccco1	5.17µM	3.66µM	-	3.16µM	2.51µM
Cc1cccc(C(=O)Nc2ccc(C(=O)OCc3cc(=O)n4c(C)csc4n3)cc2)c1	16µM	?	-	.	.
O=S(=O)(c1cnccc1N1CCN(CCO)CC1)N1CCCC1	-	-	.	.	.
C=CCn1c(C)cc(C(=O)CSc2nc3ccccc3c(=O)[nH]2)c1C	21µM	16µM	-	?	-
CN(C)c1ccc(-c2ccnc3c2CC(C)(C(=O)NCc2ccccc2)O3)cc1 (configuration not stated)	5.17µM	2.91µM	.	.	.
O=C(NC1CCCC1)c1ccc(S(=O)(=O)N2CCOCC2)cc1	-	-	-	-	-
COc1cccc2cc(NC(=O)C3CCCCC3)c(=O)oc12	-	-	-	-	-
CCOC(=O)C1=C(C)N=c2s/c(=C/c3cccc([N+](=O)[O-])c3O)c(=O)n2C1c1cc(OC)c(OC)c(OC)c1 (configuration not stated)	7.3µM	?	.	-	-
CCCCCSc1nnc2c(n1)OC(c1cccn1C)N(C(C)=O)c1ccccc1-2 (configuration not stated)	-	-	-	-	-
COCCn1c(=O)cnc2cnc(Nc3cccc(OC)c3)nc21	?	9.2µM	.	?	-
COc1ccccc1CNC(=O)c1cccc(S(=O)(=O)N(C)c2ccccc2)c1	?	26µM	-	.	.
Cn1c(-c2ccncc2)nc2ccccc21	-	-	.	-	-
COc1ccc(NC(=O)Nc2cc(C)cc(C)c2)cn1	?	-	.	-	?
S=C(NCc1ccccc1)Nc1ccncc1	?	10µM	-	14µM	-
C#CCOc1ccc(-c2nnc(Nc3ccc(NC(C)=O)cc3)c3ccccc23)cc1	16µM	?	.	.	.
SMILES	DT40 TDP1 no CPT	DT40 TDP1 CPT	TDP1 inh	Gal4-VP16 FLuc	RORgamma inh
Cc1c(C(=O)NCc2ccc(F)cc2)oc2ccc(S(=O)(=O)N3CCCCC3)cc12	?	23.1µM	-	.	.
CCOc1ncccc1C(=O)Nc1ccc(S(=O)(=O)Nc2nccs2)cc1	-	-	-	-	-
CCc1nnc2n1N=C(c1cccc([N+](=O)[O-])c1)CS2	-	-	.	?	-
Cn1c2c(c(=O)n(C)c1=O)C(c1cc(Br)ccc1F)CC(=O)N2 (configuration not stated)	-	-	-	.	.
COC(=O)c1c(C)nn(-c2ccc(OC(F)(F)F)cc2)c1-c1snnc1C	16µM	?	-	-	-
Cc1ccc(-c2noc(CSc3nnc(Cc4cccs4)n3-c3ccccc3)n2)cc1	21µM	21µM	-	-	-
Cc1ccnc(Sc2ccc([N+](=O)[O-])cc2[N+](=O)[O-])n1	0.58µM	0.73µM	-	?	13µM
O=C1CC(C(=O)O)S/C(=N\NC(=O)c2ccc(F)cc2)N1 (configuration not stated)	-	-	-	-	-
Cc1cccc(-c2nc3c4ccccc4nc(N4CCN(c5cccc(Cl)c5)CC4)n3n2)c1	-	?	-	.	.
Cc1ccc(-c2n[nH]c(Cc3ccccc3)n2)cc1	?	?	-	-	-
NS(=O)(=O)c1ccc(N2N=C(c3ccccc3)CC2c2cccc(Cl)c2)cc1 (configuration not stated)	-	-	-	.	.
COC(=O)c1cc(NC(=O)C2COc3ccccc3O2)cc(C(=O)OC)c1 (configuration not stated)	?	?	-	-	-
CN(C)S(=O)(=O)c1ccc(C(=O)Nc2nc(-c3cc4ccccc4o3)cs2)cc1	2.9µM	10µM	-	6.3µM	?
COCCN(C(=O)CSc1nncn1-c1ccccc1)c1c(N)n(Cc2ccccc2)c(=O)[nH]c1=O	-	-	-	-	-
COC(=O)C(NC(=O)c1ccccc1)C(C)(C)SCc1ccccc1 (configuration not stated)	18µM	?	.	.	.
CCOc1ccccc1O[C@@H](c1ccccc1)[C@@H]1CNCCO1	.	.	-	-	-
CCCCCn1c(C(Cc2ccccc2)NC(C)=O)nc2ccccc21 (configuration not stated)	25.9µM	?	-	?	?
CCOc1ccc(CNC(=O)c2ccc3c(c2)sc2nc(-c4ccccc4)cn23)cc1	-	-	-	.	.
CC(=O)N1CCCC1c1nc2ccccc2n1Cc1ccccc1C (configuration not stated)	-	?	-	.	.
Cc1ccc(-n2cc(C(C)(C)C)[nH]c2=S)cc1	?	?	-	6.3µM	2.2µM
COc1ccc(-n2nnnc2SCC(=O)N2CCN(C(=O)c3ccco3)CC2)cc1OC	-	?	-	-[10 µM]	-
O=C(/C(N=Nc1cccc([N+](=O)[O-])c1)=C(/O)c1ccc(Br)cc1)C(F)(F)F	.	.	-	4.47µM	7.94µM
CCOc1ccccc1NC(=S)NC(=O)CCCOc1ccc(Cl)cc1Cl	?	-	-	22µM	5µM
COc1ccc(C(C)=O)cc1CS(=O)(=O)CC(=O)NCCc1c[nH]c2ccccc12	-	-	-	.	.
N#CCn1cc(/C=N/NC(=O)c2cc3c(ccc4ccccc43)o2)c2ccccc21	12µM	21µM	.	-	-
CC(=O)Nc1cccc(NC(=O)Cc2nc(-c3ccccc3)sc2-c2ccc(C)cc2)c1	?	?	-	-	?

Bioassay records (PubChem)
